In publication PMC12820563, “FoxP3 forms a head-to-head dimer in vivo and stabilizes its multimerization on adjacent microsatellites”:
Over roughly 16,000 sequences, “rpm ratio (pull-down/input)” has its median near 0.94; the highest 2% begin near 1.7. Only a selection was taken, and the highest values are over-represented in it overall.

Target: T1, MBP-FoxP1dN (Mus musculus, UniProt P58462 326-579)
T1 sequence: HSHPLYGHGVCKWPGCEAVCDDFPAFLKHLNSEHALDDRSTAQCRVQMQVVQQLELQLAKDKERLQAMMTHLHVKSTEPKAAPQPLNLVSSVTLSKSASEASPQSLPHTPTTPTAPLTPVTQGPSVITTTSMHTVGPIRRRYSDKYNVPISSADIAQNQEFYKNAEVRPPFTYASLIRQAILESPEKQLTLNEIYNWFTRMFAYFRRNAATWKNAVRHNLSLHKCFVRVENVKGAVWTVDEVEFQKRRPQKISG
Assay: PD-seq (MBP pull-down with sequencing); 20 mM Tris-HCl pH 7.5, 100 mM NaCl, 1.5 mM MgCl2, 0.4 uM protein, 0.1 uM dsDNA library, 30 min, room temperature, amylose pull-down; high values mean tight binding
Conditions: protein: recombinant; tags: His6-MBP; chain copies: 2; dsDNA, one strand shown
Outline: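 Binding is given as reads-per-million enrichment, pull-down over input, with replicates pooled. The bait was an N-terminus-lacking mouse FoxP3 or FoxP1 fragment with a His6-MBP tag, expressed in E. coli and used at 0.4 µM with 0.1 µM Klenow-filled degenerate double-stranded DNA library for 30 min at room temperature in Tris pH 7.5 buffer with NaCl and MgCl2. Amylose resin pull-down with three washes was followed by proteinase K release, PCR barcoding and Illumina sequencing.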

Which binding signal does the source give for “GATGATTGTTCTCCCAGCTGATGAATTATCTGTCTCGAGTAAACAAATTTTCCTAATCTTTCTGTTCAAGCGCCATCTAC” here?
The binding signal was 0.945 RPM ratio (pull-down/input).

Which binding signal does the source give for “GATGATTGTTCTCCCAGCTGATGAATTTATGATTTCGAGTAAACAAATTTTCCTAATCTTTCTGTTCAAGCGCCATCTAC” here?
Its binding signal is 1.37 RPM ratio (pull-down/input).

Which binding signal does the source give for “GATGATTGTTCTCCCAGCTGATGAATTATGAGATTCGAGTAAACAAATTTTCCTAATCTTTCTGTTCAAGCGCCATCTAC” here?
Its binding signal is 0.995 RPM ratio (pull-down/input).

“GATGATTGTTCTCCCAGCTGATGAATTGGTGGTGTCGAGTAAACAAATTTTCCTAATCTTTCTGTTCAAGCGCCATCTAC” was tested. Which binding signal did it give?
Its binding signal is 0.948 RPM ratio (pull-down/input).

Which binding signal does the source give for “GATGATTGTTCTCCCAGCTGATGAATTAACAACATCGAGTAAACAAATTTTCCTAATCTTTCTGTTCAAGCGCCATCTAC” here?
Its binding signal is 2.17 RPM ratio (pull-down/input).

For “GATGATTGTTCTCCCAGCTGATGAATTATCTAGATCGAGTAAACAAATTTTCCTAATCTTTCTGTTCAAGCGCCATCTAC”, which binding signal is on record?
The binding signal was 0.863 RPM ratio (pull-down/input).

Which binding signal does the source give for “GATGATTGTTCTCCCAGCTGATGAATTTATTTGATCGAGTAAACAAATTTTCCTAATCTTTCTGTTCAAGCGCCATCTAC” here?
The binding signal was 1.2 RPM ratio (pull-down/input).

“GATGATTGTTCTCCCAGCTGATGAATTATTGTTGTCGAGTAAACAAATTTTCCTAATCTTTCTGTTCAAGCGCCATCTAC” was tested. Which binding signal did it give?
Its binding signal is 3.22 RPM ratio (pull-down/input).

How did the binding signal turn out when “GATGATTGTTCTCCCAGCTGATGAATTACGTAAATCGAGTAAACAAATTTTCCTAATCTTTCTGTTCAAGCGCCATCTAC” was run?
Its binding signal is 1.34 RPM ratio (pull-down/input).

For “GATGATTGTTCTCCCAGCTGATGAATTGTTATCCTCGAGTAAACAAATTTTCCTAATCTTTCTGTTCAAGCGCCATCTAC”, which binding signal is on record?
Its binding signal is 1.55 RPM ratio (pull-down/input).

“GATGATTGTTCTCCCAGCTGATGAATTAATCAACTCGAGTAAACAAATTTTCCTAATCTTTCTGTTCAAGCGCCATCTAC” was tested. Which binding signal did it give?
Its binding signal is 1.1 RPM ratio (pull-down/input).

“GATGATTGTTCTCCCAGCTGATGAATTTTGAATTTCGAGTAAACAAATTTTCCTAATCTTTCTGTTCAAGCGCCATCTAC” was tested. Which binding signal did it give?
Its binding signal is 0.984 RPM ratio (pull-down/input).

How did the binding signal turn out when “GATGATTGTTCTCCCAGCTGATGAATTGTGATGATCGAGTAAACAAATTTTCCTAATCTTTCTGTTCAAGCGCCATCTAC” was run?
Its binding signal is 1.42 RPM ratio (pull-down/input).

How did the binding signal turn out when “GATGATTGTTCTCCCAGCTGATGAATTCGTATTTTCGAGTAAACAAATTTTCCTAATCTTTCTGTTCAAGCGCCATCTAC” was run?
The binding signal was 1.67 RPM ratio (pull-down/input).

Which binding signal does the source give for “GATGATTGTTCTCCCAGCTGATGAATTCAGTCGTTCGAGTAAACAAATTTTCCTAATCTTTCTGTTCAAGCGCCATCTAC” here?
Its binding signal is 0.873 RPM ratio (pull-down/input).

“GATGATTGTTCTCCCAGCTGATGAATTCCGTACCTCGAGTAAACAAATTTTCCTAATCTTTCTGTTCAAGCGCCATCTAC” was tested. Which binding signal did it give?
Its binding signal is 0.829 RPM ratio (pull-down/input).

How did the binding signal turn out when “GATGATTGTTCTCCCAGCTGATGAATTAAGGTGCTCGAGTAAACAAATTTTCCTAATCTTTCTGTTCAAGCGCCATCTAC” was run?
Its binding signal is 0.849 RPM ratio (pull-down/input).

“GATGATTGTTCTCCCAGCTGATGAATTGGAAGGCTCGAGTAAACAAATTTTCCTAATCTTTCTGTTCAAGCGCCATCTAC” was tested. Which binding signal did it give?
The binding signal was 0.76 RPM ratio (pull-down/input).

Which binding signal does the source give for “GATGATTGTTCTCCCAGCTGATGAATTATTTGCGTCGAGTAAACAAATTTTCCTAATCTTTCTGTTCAAGCGCCATCTAC” here?
The binding signal was 1.66 RPM ratio (pull-down/input).

For “GATGATTGTTCTCCCAGCTGATGAATTTTAGGTGTCGAGTAAACAAATTTTCCTAATCTTTCTGTTCAAGCGCCATCTAC”, which binding signal is on record?
Its binding signal is 0.902 RPM ratio (pull-down/input).

For “GATGATTGTTCTCCCAGCTGATGAATTTCGCATCTCGAGTAAACAAATTTTCCTAATCTTTCTGTTCAAGCGCCATCTAC”, which binding signal is on record?
Its binding signal is 1.21 RPM ratio (pull-down/input).

How did the binding signal turn out when “GATGATTGTTCTCCCAGCTGATGAATTGCTGTTTTCGAGTAAACAAATTTTCCTAATCTTTCTGTTCAAGCGCCATCTAC” was run?
The binding signal was 2.45 RPM ratio (pull-down/input).

“GATGATTGTTCTCCCAGCTGATGAATTTCTTGTTTCGAGTAAACAAATTTTCCTAATCTTTCTGTTCAAGCGCCATCTAC” was tested. Which binding signal did it give?
Its binding signal is 1.14 RPM ratio (pull-down/input).

For “GATGATTGTTCTCCCAGCTGATGAATTGTTGAATTCGAGTAAACAAATTTTCCTAATCTTTCTGTTCAAGCGCCATCTAC”, which binding signal is on record?
The binding signal was 1.15 RPM ratio (pull-down/input).

With “GATGATTGTTCTCCCAGCTGATGAATTATTTTACTCGAGTAAACAAATTTTCCTAATCTTTCTGTTCAAGCGCCATCTAC” as the sequence, how does the binding signal read?
The binding signal was 1.2 RPM ratio (pull-down/input).

How did the binding signal turn out when “GATGATTGTTCTCCCAGCTGATGAATTCATCTTGTCGAGTAAACAAATTTTCCTAATCTTTCTGTTCAAGCGCCATCTAC” was run?
Its binding signal is 0.898 RPM ratio (pull-down/input).

“GATGATTGTTCTCCCAGCTGATGAATTATTTACCTCGAGTAAACAAATTTTCCTAATCTTTCTGTTCAAGCGCCATCTAC” was tested. Which binding signal did it give?
The binding signal was 1.86 RPM ratio (pull-down/input).

How did the binding signal turn out when “GATGATTGTTCTCCCAGCTGATGAATTGTATACGTCGAGTAAACAAATTTTCCTAATCTTTCTGTTCAAGCGCCATCTAC” was run?
Its binding signal is 1.82 RPM ratio (pull-down/input).

With “GATGATTGTTCTCCCAGCTGATGAATTCCTTAGATCGAGTAAACAAATTTTCCTAATCTTTCTGTTCAAGCGCCATCTAC” as the sequence, how does the binding signal read?
Its binding signal is 0.924 RPM ratio (pull-down/input).

How did the binding signal turn out when “GATGATTGTTCTCCCAGCTGATGAATTTTTATCATCGAGTAAACAAATTTTCCTAATCTTTCTGTTCAAGCGCCATCTAC” was run?
Its binding signal is 1.36 RPM ratio (pull-down/input).

For “GATGATTGTTCTCCCAGCTGATGAATTTTGTAAATCGAGTAAACAAATTTTCCTAATCTTTCTGTTCAAGCGCCATCTAC”, which binding signal is on record?
The binding signal was 1.5 RPM ratio (pull-down/input).
